Inconclusive results are not listed. Active and inactive are the calls of the source. Calls follow the shape of the dose curve; as a rule, active = well fitted inhibition curve with a large enough effect; inconclusive = small, poorly fitted or top-dose-only effect; inactive = flat fitted curve, though single readings scatter.
Target: Voltage-gated inwardly rectifying potassium channel KCNH2 (Homo sapiens) (UniProt Q12809)
Assay: qHTS Assay for Small Molecule Inhibitors of the Human hERG Channel Activity (AID 588834);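 also: lower thallium flux fluorescence means stronger hERG block; nearly all actives have a fitted effect of over 50% in size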; as to activity change, negative = inhibition: top concentration of the series differs between compounds
Conditions: U2OS BacMam hERG, FluxOR thallium flux fluorescence; series mostly up to 46.1 µM; activity change, negative = inhibition: at the top concentration
Method in brief: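 Thallium serves as surrogate for K+ influx through BacMam-delivered hERG in U2OS cells. Compounds are added for about 10 minutes after dye loading; stimulation buffer then starts flux, monitored kinetically on FDSS.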
% is scaled to controls: 0 for no effect and ±100 for the full control effect; potency is read from the fitted curve at half-maximal effect.

Voltage-gated inwardly rectifying potassium channel KCNH2 (Homo sapiens), sequence (Q12809 whole entry, looked up): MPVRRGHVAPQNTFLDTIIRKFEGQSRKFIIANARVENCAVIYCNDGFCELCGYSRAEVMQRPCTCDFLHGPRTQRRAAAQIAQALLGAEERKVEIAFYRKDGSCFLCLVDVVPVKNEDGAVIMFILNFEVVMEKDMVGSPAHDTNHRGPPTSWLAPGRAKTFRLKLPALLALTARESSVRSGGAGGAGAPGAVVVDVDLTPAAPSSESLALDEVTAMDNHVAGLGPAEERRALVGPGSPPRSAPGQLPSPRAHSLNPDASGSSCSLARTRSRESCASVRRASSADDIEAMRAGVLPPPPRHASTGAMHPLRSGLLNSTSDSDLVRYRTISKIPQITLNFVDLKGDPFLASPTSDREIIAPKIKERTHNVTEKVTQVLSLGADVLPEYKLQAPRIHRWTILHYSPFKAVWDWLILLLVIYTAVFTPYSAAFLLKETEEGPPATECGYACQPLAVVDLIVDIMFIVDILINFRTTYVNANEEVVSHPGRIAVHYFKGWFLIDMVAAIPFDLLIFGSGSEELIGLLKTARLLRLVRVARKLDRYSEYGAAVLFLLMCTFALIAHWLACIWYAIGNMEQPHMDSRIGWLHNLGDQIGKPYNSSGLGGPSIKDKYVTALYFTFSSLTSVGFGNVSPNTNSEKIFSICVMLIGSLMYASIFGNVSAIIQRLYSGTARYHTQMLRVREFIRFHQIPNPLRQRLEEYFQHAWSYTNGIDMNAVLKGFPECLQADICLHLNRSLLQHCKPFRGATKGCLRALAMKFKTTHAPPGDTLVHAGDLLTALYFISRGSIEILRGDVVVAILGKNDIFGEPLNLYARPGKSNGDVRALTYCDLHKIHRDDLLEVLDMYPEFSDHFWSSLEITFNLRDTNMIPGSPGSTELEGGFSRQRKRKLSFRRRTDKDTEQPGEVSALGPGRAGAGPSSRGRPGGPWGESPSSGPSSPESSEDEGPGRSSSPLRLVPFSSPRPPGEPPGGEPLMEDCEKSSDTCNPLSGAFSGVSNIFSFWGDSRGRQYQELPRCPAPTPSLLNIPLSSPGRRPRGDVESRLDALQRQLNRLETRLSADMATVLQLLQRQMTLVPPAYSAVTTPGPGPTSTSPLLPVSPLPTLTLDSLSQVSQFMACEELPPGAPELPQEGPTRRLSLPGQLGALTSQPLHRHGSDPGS

Compound | activity change, negative = inhibition | Potency
CC(=O)OCC(=O)[C@@]1(O)CC[C@H]2[C@@H]3CCC4=CC(=O)C=C[C@]4(C)[C@H]3[C@@H](O)C[C@@]21C | 4.27% (inactive) | 
CCC(=O)c1c(O)cc(O)cc1O | 0.136% (inactive) | 
Nc1cc(Cl)c(NC2=NCCN2)c(Cl)c1 |  | 708 nM (active)
O=C(O)c1cc2cc(Cc3cccnc3)ccc2o1 |  | inactive
CC1(C)O[C@@H]2C[C@H]3[C@@H]4C[C@H](F)C5=CC(=O)CC[C@]5(C)[C@H]4[C@@H](O)C[C@]3(C)[C@]2(C(=O)CO)O1 | -7.69% [at 20.6 µM] (inactive) | 
Cc1ccnc(NS(=O)(=O)c2ccc(N)cc2)n1 | 16% [at 20.6 µM] (inactive) | 
C/C=C/c1ccc(OC)cc1 | -8.76% (inactive) | 
COc1ccc(OC)c(C(O)CNC(=O)CN)c1 (configuration not stated) | 1.56% [at 20.6 µM] (inactive) | 
O=C(Nc1ccc(Oc2ccc(Cl)cc2)c(Cl)c1)c1cc(I)cc(I)c1O | 8.76% (inactive) | 
CCC(NC(C)C)C(O)c1ccc(O)c(O)c1 (configuration not stated) | 30.8% (inactive) | 
CN=C(NC#N)Nc1ccc(C2=NNC(=O)CC2C)cc1 (configuration not stated) | 18% (inactive) | 
COc1cc(/C=C/C(=O)O[C@H]2CC[C@]34C[C@]35CC[C@]3(C)[C@@H]([C@H](C)CCC=C(C)C)CC[C@@]3(C)[C@@H]5CC[C@H]4C2(C)C)ccc1O | 6.22% (inactive) | 
CCOC(=O)[C@H](CCc1ccccc1)N[C@@H](C)C(=O)N1Cc2ccccc2C[C@H]1C(=O)O | 1.08% (inactive) | 
C[C@]12CC[C@H]3[C@@H](CCC4=CC(=O)CC[C@@]43C)[C@@H]1CC[C@@H]2C(=O)CO | -0.156% [at 20.6 µM] (inactive) | 
O=C(OCC(O)CO)c1ccccc1Nc1ccnc2cc(Cl)ccc12 (configuration not stated) | -30.9% [at 20.6 µM] (inactive) | 
COc1cc2c(cc1OC)[C@@H]1CC(=O)[C@@H](CC(C)C)CN1CC2 | -10.7% (inactive) | 
CC[C@@H](CO)NCCN[C@@H](CC)CO | 22.1% [at 20.6 µM] (inactive) | 
CCCCCCCCCCCCCCCCOP(=O)([O-])OCC[N+](C)(C)C | -1.74% (inactive) | 
COC(=O)[C@@H]1CC2=CC(=O)CC[C@]2(C)[C@@]23O[C@@H]2C[C@@]2(C)[C@@H](CC[C@@]24CCC(=O)O4)[C@H]13 | -6.72% (inactive) | 
CC1(C)O[C@@H]2C[C@H]3[C@@H]4C[C@H](F)C5=CC(=O)C=C[C@]5(C)[C@H]4[C@@H](O)C[C@]3(C)[C@]2(C(=O)CO)O1 | -3.53% [at 20.6 µM] (inactive) | 
CC1(C)O[C@@H]2[C@@H](CO[C@@]3(COS(N)(=O)=O)OC(C)(C)O[C@@H]23)O1 | -13.9% (inactive) | 
NC(=O)c1cc[n+](CC2=C(C(=O)[O-])N3C(=O)[C@@H](NC(=O)Cc4cccs4)[C@H]3SC2)cc1 | -16.9% [at 20.6 µM] (inactive) | 

Source: PubChem BioAssay (NCATS)
